Results taken from PubChem BioAssay (Tox21).
“And” between values parts separate entries of the source, which are not always exact repeats. Equal values may be shown once. Results filed as inconclusive are left out. More than one record can exist for a structure, and the calls need not agree. The source made the active and inactive calls. Unless noted, calls follow the shape of the dose curve; as a rule, active = well fitted curve in the direction sought with a large enough effect in the repeat runs; inconclusive = weak or mixed curves; inactive = no such curve, though single readings can be large; an effect the other way counts as inactive or inconclusive.

How the values were obtained:
[1] = qHTS assay for small molecule agonists of the p53 signaling pathway (AID 651631; calls by dose curve; also: nearly all actives have a fitted effect of over 15% in size)
Procedure, shortened: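 Quantitative high-throughput format: 4,000 p53RE-bla HCT-116 cells/well, 5 h pre-incubation, 16 h compound exposure at 37 °C, 2 h room-temperature substrate step, fluorescence intensity measured.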

[2] = qHTS assay for small molecules that induce genotoxicity in human embryonic kidney cells expressing luciferase-tagged ATAD5 (AID 651632); also: nearly all actives have a fitted effect of over 15% in size
Procedure, shortened: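 Quantitative HTS in HEK293T expressing luciferase-tagged ATAD5, whose levels rise upon DNA damage. Exposure ran 16 hr at 37C and 5% CO2, with luminescence read 30 min after Amplite addition at room temperature.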

[3] = qHTS assay for small molecule agonists of the p53 signaling pathway - cell viability (AID 651633; calls by dose curve;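 also: p53RE-bla HCT reporter cells with a stable beta-lactamase p53 reporter; series mostly up to about 83 µM; nearly all actives have a fitted effect of over 30% in size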)
Procedure, shortened: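 Viability counter-read: CellTiter-Glo luminescence (30 min, room temperature) in the same p53RE-bla plates. These plates had been exposed to compounds for 16 h at 37 C.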

[4] = qHTS assay for small molecules that induce genotoxicity in human embryonic kidney cells expressing luciferase-tagged ATAD5 - cell viability (AID 651634; calls by dose curve; also: nearly all actives have a fitted effect of over 25% in size)
Procedure, shortened: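 After 15.5 hr incubation with compound at 37C, 5% CO2, HEK293T ATAD5-luciferase cells received CellTiter-Fluor reagent; fluorescence intensity was quantified following 30 min at 37C.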

[5] = qHTS assay for small molecule disruptors of the mitochondrial membrane potential - cell viability (AID 720634; calls by dose curve; also: nearly all actives have a fitted effect of over 20% in size; also: potency is read from the fitted curve at half-maximal effect)
Procedure, shortened: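 ATP-based luminescent viability readout (CellTiter-Glo, 30 min, room temperature) in HepG2 cells multiplexed with the m-MPI membrane potential dye; compound exposure lasted 1 hr at 37 C.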

[6] = qHTS assay for small molecule disruptors of the mitochondrial membrane potential (AID 720635); also: potency is read from the fitted curve at half-maximal effect
Procedure, shortened: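 Mitochondrial membrane potential tracked with Mito-MPS dye, red aggregates (ex 540/em 590 nm) against green monomers (ex 490/em 535 nm). Compound treatment 1 hr at 37C, dye 30 min in HepG2.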

[7] = qHTS assay to test for compound auto fluorescence at 535 nm (green) in HepG2 cells (AID 720675)
[8] = qHTS assay to test for compound auto fluorescence at 460 nm (blue) in HEK293 cells (AID 720678)
Procedure, shortened: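 HEK293 cells (2,000/well, medium with 10% dialyzed FBS) attached 4-5 hr, then exposed to compound overnight at 37C, 5% CO2. Blue fluorescence read at 405/460 nm, with triamterene as reference fluorophore.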

[9] = qHTS assay to test for compound auto fluorescence at 590 nm (red) in HEK293 cells (AID 720679)
Procedure, shortened: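 HEK293 cells (2,000/well, 10% dialyzed FBS) attached 4-5 hr, then dosed with compound or DMSO and incubated overnight at 37C, 5% CO2. Red fluorescence read at 540/590 nm, Rose Bengal sodium as reference fluorophore.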

[10] = qHTS assay to test for compound auto fluorescence at 460 nm (blue) in HEK293 cell free culture (AID 720681)
Procedure, shortened: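 Blue fluorescence (Ex 405/Em 460 nm, triamterene-equivalent) was read immediately after pin transfer of compound or DMSO into medium (DMEM, 10% FBS) without cells.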

[11] = qHTS assay to test for compound auto fluorescence at 535 nm (green) in HEK293 cell free culture (AID 720682)
Procedure, shortened: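 Measurement is a direct plate read of green fluorescence (485 nm in, 535 nm out) after compound addition to serum-supplemented DMEM lacking cells, with fluorescein used to express intensities.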

[12] = qHTS assay to test for compound auto fluorescence at 590 nm (red) in HEK293 cell free culture (AID 720683)
Procedure, shortened: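 Red-channel autofluorescence of compounds in culture medium (DMEM, 10% FBS), no cells, measured at 540/590 nm. Rose Bengal sodium is the reference fluorophore for equivalence.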

[13] = qHTS assay to test for compound auto fluorescence at 590 nm (red) in HepG2 cell free culture (AID 720684)
Procedure, shortened: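 Cell-free; medium MEM + 10% FBS; compound or DMSO added by pintool; read Ex 540/Em 590 nm; Rose Bengal sodium as red reference fluorophore.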

[14] = qHTS assay to test for compound auto fluorescence at 460 nm (blue) in HepG2 cell free culture (AID 720685)
Procedure, shortened: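 Cell-free plates of MEM plus 10% FBS received 23 nL compound or DMSO vehicle; blue-channel (405/460 nm) intensity scored against triamterene as reference fluorophore.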

[15] = qHTS assay to test for compound auto fluorescence at 535 nm (green) in HepG2 cell free culture (AID 720686)
[16] = qHTS assay to test for compound auto fluorescence at 460 nm (blue) in HepG2 cells (AID 720687)
Procedure, shortened: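 Blue-channel autofluorescence (Ex/Em 405/460 nm, triamterene-equivalent) was measured after 1 hr compound exposure at 37 C, 5% CO2. Cells were HepG2, plated overnight at 37 C in MEM plus 10% FBS.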

[17] = target: Glucocorticoid receptor (Homo sapiens) (UniProt P04150); experiment: qHTS assay to identify small molecule antagonists of the glucocorticoid receptor (GR) signaling pathway (AID 720692; active = well fitted inhibition curve with a large enough effect in the signal ratio in the repeat runs, not every such curve was filed as active; the % refers to the signal ratio; also: potency is read from the fitted curve at half-maximal effect)
Chain of Glucocorticoid receptor (Homo sapiens) (P04150 whole entry, looked up): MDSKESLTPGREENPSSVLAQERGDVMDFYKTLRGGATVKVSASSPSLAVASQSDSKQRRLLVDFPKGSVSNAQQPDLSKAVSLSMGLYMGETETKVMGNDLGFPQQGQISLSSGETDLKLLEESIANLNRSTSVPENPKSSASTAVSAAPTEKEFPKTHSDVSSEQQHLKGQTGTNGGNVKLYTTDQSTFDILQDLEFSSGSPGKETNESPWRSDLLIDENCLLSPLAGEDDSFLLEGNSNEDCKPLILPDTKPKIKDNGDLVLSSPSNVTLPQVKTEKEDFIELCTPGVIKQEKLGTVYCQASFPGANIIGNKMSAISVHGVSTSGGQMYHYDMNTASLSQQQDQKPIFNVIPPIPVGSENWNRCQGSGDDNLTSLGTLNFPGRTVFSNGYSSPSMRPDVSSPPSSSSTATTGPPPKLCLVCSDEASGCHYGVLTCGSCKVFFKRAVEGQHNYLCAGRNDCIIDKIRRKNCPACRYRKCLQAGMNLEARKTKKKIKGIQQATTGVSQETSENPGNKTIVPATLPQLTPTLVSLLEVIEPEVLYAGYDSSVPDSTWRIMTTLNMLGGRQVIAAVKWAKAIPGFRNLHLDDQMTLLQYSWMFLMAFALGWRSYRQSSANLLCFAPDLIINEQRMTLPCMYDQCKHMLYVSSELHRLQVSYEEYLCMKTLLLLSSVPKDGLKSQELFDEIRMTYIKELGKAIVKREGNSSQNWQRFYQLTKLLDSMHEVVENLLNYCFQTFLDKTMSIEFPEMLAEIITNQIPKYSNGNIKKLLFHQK
Procedure, shortened: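 Quantitative HTS in antagonist format: HeLa cells expressing endogenous GR and a stably integrated GRE-bla reporter, stimulated with 5 nM dexamethasone (final) alongside test compounds for 18 h.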

[18] = qHTS assay to test for compound auto fluorescence at 590 nm (red) in HepG2 cells (AID 720674)
Procedure, shortened: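 1 hr compound incubation on HepG2 cells, 37 C, 5% CO2; plate read ex 540 nm / em 590 nm; intensities reported as Rose Bengal sodium equivalents.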

[19] = target: Glucocorticoid receptor (Homo sapiens) (UniProt P04150); experiment: qHTS assay to identify small molecule agonists of the glucocorticoid receptor (GR) signaling pathway (AID 720691; active = well fitted activation curve with a large enough effect in the signal ratio in the repeat runs, not every such curve was filed as active; the % refers to the signal ratio)
Procedure, shortened: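 Cells: GR-bla HeLa, endogenous GR with stably integrated GRE-beta-lactamase reporter. Treatment 18 h, 37 C, compounds delivered in DMSO. Detection via LiveBLAzer B/G FRET substrate, 2 h RT, fluorescence intensity.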

[20] = qHTS assay to test for compound auto fluorescence at 535 nm (green) in HEK293 cells (AID 720680)
% is scaled to controls: 0 for no effect and ±100 for the full control effect.

O=Cc1c2ccccc2c(Cl)c2ccccc12
active: Potency [6] 8.42 µM
inactive: Potency [1] | Potency [2] | Potency [3] | Potency [4] | Potency [5] | outcome [7] | Potency [8] | outcome [9] | Potency [10] | outcome [11] | outcome [12] | outcome [13] | Potency [14] | outcome [15] | Potency [16] | Potency [17]

Clc1ccc(Nc2nnc(Cc3ccncc3)c3ccccc23)cc1
inactive: Potency [1] | Potency [2] | Potency [3] | Potency [4] | outcome [18] | outcome [7] | Potency [8] | outcome [9] | Potency [10] | outcome [11] | outcome [12] | outcome [13] | Potency [14] | outcome [15] | Potency [16] | Potency [19]
active: Potency [5] 18.8 µM | Potency [6] 26.6 µM

CC(O)c1ccccc1 (configuration not stated)
inactive: Potency [1] | Potency [2] | Potency [3] | Potency [4] | Potency [5] | outcome [18] | outcome [7] | Potency [8] | outcome [9] | outcome [20] | Potency [10] | outcome [11] | outcome [12] | outcome [13] | Potency [14] | outcome [15] | Potency [16]

C=C1c2cccc(O)c2C(O)=C2C(=O)[C@]3(O)C(O)=C(C(N)=O)C(=O)[C@@H](N(C)C)[C@@H]3[C@@H](O)[C@H]12
inactive: Potency [1] | Potency [2] | Potency [3] | Potency [4] | Potency [5] | Potency [6] | fluorescence, relative to Rose Bengal [18] -0.284% [at 18.6 µM] | fluorescence, % of fluorescein control [7] -0.0181% [at 18.6 µM] | fluorescence, % of triamterene [8] 1.67% [at 18.6 µM] | fluorescence, % of fluorescent control [9] 0.604% [at 18.6 µM] | fluorescence, % of fluorescent control [10] 1.43% [at 18.6 µM] | activity change [11] -0.0974% [at 18.6 µM] | fluorescence, % of fluorescent control [12] 0.464% [at 18.6 µM] | fluorescence, % of Rose Bengal [13] -0.515% [at 18.6 µM] | fluorescence, % of fluorescent control [14] 1.61% [at 18.6 µM] | fluorescence, % of fluorescein control [15] -0.0019% [at 18.6 µM] | Potency [19]

CCC1CO1 (configuration not stated)
inactive: Potency [1] | Potency [2] | Potency [3] | Potency [4] | Potency [5] | outcome [18] | outcome [7] | Potency [8] | outcome [9] | outcome [20] | Potency [10] | outcome [11] | outcome [12] | Potency [14] | outcome [15] | Potency [16]

CC(C)=CC(=O)C=C(C)C
inactive: Potency [1] | Potency [2] | Potency [3] | Potency [4] | Potency [5] | outcome [18] | outcome [7] | Potency [8] | outcome [9] | outcome [20] | Potency [10] | outcome [11] | outcome [12] | outcome [13] | Potency [14] | outcome [15] | Potency [16]

Cc1cc2c(OCC(CNC(C)(C)C)OC(=O)c3ccccc3)cccc2[nH]1 (configuration not stated)
inactive: Potency [1] | Potency [2] | Potency [3] | Potency [4] | Potency [5] | outcome [18] | outcome [7] | Potency [8] | outcome [9] | outcome [20] | Potency [10] | outcome [11] | outcome [12] | outcome [13] | outcome [15] | Potency [16]

CCCCOc1ccc(OCCCN2CCOCC2)cc1
inactive: Potency [1] | Potency [2] | Potency [3] | Potency [4] | Potency [5] | fluorescence, relative to Rose Bengal [18] -0.141% [at 18.6 µM] | fluorescence, % of fluorescein control [7] -0.0009% [at 18.6 µM] | fluorescence, % of triamterene [8] -0.0611% [at 18.6 µM] | fluorescence, % of fluorescent control [9] -0.188% [at 18.6 µM] | fluorescence, % of fluorescein [20] 0.0257% [at 18.6 µM] | fluorescence, % of fluorescent control [10] -0.123% [at 18.6 µM] | activity change [11] 0.0858% [at 18.6 µM] | fluorescence, % of fluorescent control [12] -0.046% [at 18.6 µM] | fluorescence, % of Rose Bengal [13] 0.461% [at 18.6 µM] | fluorescence, % of fluorescent control [14] -0.102% [at 18.6 µM] | fluorescence, % of fluorescein control [15] -0.0254% [at 18.6 µM] | fluorescence, % of fluorescent control [16] -0.0756% [at 18.6 µM]

CC1(C)S[C@@H]2[C@H](NC(=O)C(c3ccccc3)S(=O)(=O)O)C(=O)N2[C@H]1C(=O)O (some centres not stated)
inactive: Potency [1] | Potency [2] | Potency [3] | Potency [4] | Potency [5] | Potency [6] | outcome [18] | outcome [7] | Potency [8] | outcome [9] | outcome [20] | Potency [10] | outcome [11] | outcome [12] | outcome [13] | outcome [15] | Potency [16] | Potency [19] | Potency [17]

CC(CO)CO
inactive: Potency [1] | Potency [2] | Potency [3] | Potency [4] | Potency [5] | Potency [6] | outcome [18] | outcome [7] | Potency [8] | outcome [9] | outcome [20] | Potency [10] | outcome [11] | outcome [12] | outcome [13] | Potency [14] | outcome [15] | Potency [16] | Potency [19]

NC(=O)c1ccncc1
inactive: Potency [1] | Potency [2] | Potency [3] | Potency [4] | Potency [5] | Potency [6] | outcome [18] | outcome [7] | Potency [8] | outcome [9] | Potency [10] | outcome [11] | outcome [12] | Potency [14] | outcome [15] | Potency [19]

O=C1NCCN1CCO
inactive: Potency [1] | Potency [2] | Potency [3] | Potency [4] | Potency [5] | Potency [6] | outcome [18] | outcome [7] | Potency [8] | outcome [9] | outcome [20] | Potency [10] | outcome [11] | outcome [12] | outcome [13] | Potency [14] | outcome [15] | Potency [16]

O=C(O)CCC(=O)C(=O)O
inactive: Potency [1] | Potency [2] | Potency [3] | Potency [4] | Potency [5] | Potency [6] | outcome [7] | Potency [8] | outcome [9] | outcome [20] | Potency [10] | outcome [11] | outcome [12] | outcome [13] | Potency [14] | outcome [15] | Potency [19] | Potency [17]

C=Cc1ccc(S(=O)(=O)O)cc1
inactive: Potency [1] | Potency [2] | Potency [3] | Potency [4] | Potency [5] | Potency [6] | outcome [18] | outcome [7] | outcome [9] | Potency [10] | outcome [11] | outcome [12] | outcome [13] | Potency [14] | outcome [15] | Potency [16]
inactive and 19.5 µM (active): Potency [17]
